JMJD2A Tudor: JMJD2A Tudor domain (human) inhibition. hit rate 4.4% among 390,000. Potency, µM (doses to about 114 µM), for inactives: top-dose activity change, negative = inhibition, actives largely listed as inhibitors. AlphaScreen JMJD2A-Tudor / H3K4me3 peptide binding. AID 504339. O75164; also: potency is read from the fitted curve at half-maximal effect; % is scaled to controls: 0 for no effect and ±100 for the full control effect; nearly all actives have a fitted effect of over 50% in size
HP1b chromo inh: inhibitors of HP1-beta chromodomain binding to methylated histone tails; AlphaScreen HP1-beta / biotin-H3K9me3 peptide binding; Potency, µM (titrated, usually from 114 µM), inactives show top-dose activity change, negative = inhibition, most hits filed as inhibitors; hit rate 0.56% among 390,000; AID 540317; also: potency is read from the fitted curve at half-maximal effect; nearly all actives have a fitted effect of over 70% in size
Target sequence (P83916 whole entry, looked up): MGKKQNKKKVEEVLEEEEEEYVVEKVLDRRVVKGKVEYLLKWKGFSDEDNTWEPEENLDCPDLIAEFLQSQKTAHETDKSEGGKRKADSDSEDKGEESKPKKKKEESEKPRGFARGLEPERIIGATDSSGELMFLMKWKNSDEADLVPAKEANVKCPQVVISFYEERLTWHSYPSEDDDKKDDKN
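HP1-beta protein (50 nM final) preincubated 30 min at room temperature with biotinylated H3(1-18)K9me3 peptide (50 nM) in PBS pH 7.4, 0.01% Tween-20, then compound added for 30 min. AlphaScreen streptavidin donor/nickel chelate acceptor beads (10 ug/mL final), 30 min dark, luminescence read.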
CtBP-E1A blk: CtBP/E1A binding inhibition. hit rate 0.49% among 340,000. AlphaScreen GST-E1A/His-CtBP binding, 1536-well; hits give low values. activity change, % (concentration not given with the values); in the data active = activity change below about -65%; inconclusive = mostly about -30% to -63%; also: % is scaled to controls: 0 for no effect and ±100 for the full control effect
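AlphaScreen with 125 nM GST-E1A and 125 nM His-CtBP (5X stocks) in Tris pH 8.0, 300 mM NaCl, BSA, Tween 20, TCEP. Compounds preincubated 2 h at 37 deg C, then glutathione donor/nickel acceptor beads added for 1 h at 37 deg C in dark.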
G9a inh: blocks human histone lysine methyltransferase G9a; Q96KQ7; G9a H3K9 monomethylation, AlphaScreen, 2 h; Potency, µM (top dose mostly 102 µM), without a hit: at the top dose activity, negative = inhibition, most hits filed as inhibitors; hit rate 8.8% among 350,000; AID 504332; also: potency is read from the fitted curve at half-maximal effect; % is scaled to controls: 0 for no effect and ±100 for the full control effect; nearly all actives have a fitted effect of over 75% in size
Target sequence (Q96KQ7 913-1193 limits assumed): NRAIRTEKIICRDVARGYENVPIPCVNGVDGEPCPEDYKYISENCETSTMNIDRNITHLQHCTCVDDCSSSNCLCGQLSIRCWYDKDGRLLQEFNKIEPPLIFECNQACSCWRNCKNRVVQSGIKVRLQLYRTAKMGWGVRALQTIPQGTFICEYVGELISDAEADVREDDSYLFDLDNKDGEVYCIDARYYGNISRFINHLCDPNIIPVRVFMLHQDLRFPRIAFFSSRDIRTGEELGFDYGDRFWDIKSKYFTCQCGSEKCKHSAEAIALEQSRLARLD
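Step 1: enzyme (final 20 nM) with compound, 15 min RT. Step 2: substrate peptide 500 nM and SAM 20 uM, 2 h RT. Step 3: anti-H3K9me1 antibody and AlphaScreen beads, 10 min, then plate read.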
Six1-Eya2 inh: inhibitors of human Six1/Eya2 interaction; Q15475+O00167; AlphaScreen GST-Six1/His-Eya2 binding, biochemical; hits give low values; activity change, % (test concentration not listed); hit rate 0.56% among 360,000; AID 651725; in the data active = activity change below about -65%; inconclusive = mostly about -30% to -63%; also: % is scaled to controls: 0 for no effect and ±100 for the full control effect
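GST-Six1 + His-Eya2 (5X stock: 250/500 nM); Tris pH 8.0, 300 mM NaCl, 0.05% BSA, 0.02% Tween 20; GSH donor/Ni acceptor beads; 1 h 37 °C dark; AlphaScreen readout.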
BAZ2B inh: blocks human BAZ2B; Q9UIF8; hit rate 4.4% among 360,000; AlphaScreen BAZ2B-H3K14Ac peptide displacement; Potency, µM (titrated, usually from 114 µM), without a hit: top-dose activity change, negative = inhibition, hits mostly inhibitors; also: potency is read from the fitted curve at half-maximal effect; % is scaled to controls: 0 for no effect and ±100 for the full control effect; nearly all actives have a fitted effect of over 60% in size
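BAZ2B 50 nM plus b-H3(5-23)K14Ac 50 nM, PBS pH 7.4/0.01% Tween-20, 30 min RT; compound added (max 110 uM), 30 min RT; streptavidin donor/Ni-chelate acceptor beads 10 ug/mL final, 20 min dark; AlphaScreen read.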
* marks the source's active call; other numbers are inactive results; ? = inconclusive; / = no result shown; ! = a repeat was not active; [ ] = another dose, or the depositor's remark. Shown are actives, neighbours in structure and some others; about 10% of the full set was active somewhere. Unless noted, calls follow the shape of the dose curve; as a rule, active = well fitted inhibition curve with a large enough effect; inconclusive = small, poorly fitted or top-dose-only effect; inactive = no such curve, though single readings can be large or run the other way.

SMILES	JMJD2A Tudor	HP1b chromo inh	CtBP-E1A blk	G9a inh	Six1-Eya2 inh	BAZ2B inh
COc1ncc(-c2ccc(N3C(c4ccc([N+](=O)[O-])cc4)=Cc4ccccc4C3CC(C)=O)cc2)cn1 (stereo not given)	/	/	-2	/	-13	/
C=CCc1cccc(OC)c1OCCOCCn1ccnc1	5µM*	?	-4	?	-4	35µM*
N=c1c2c(-c3ccccc3)c(-c3ccccc3)n(Cc3ccco3)c2ncn1CCCn1ccnc1	?	-23%	-9	?	-19	?
Cc1ccc(NC(=O)N/C=C/c2ccco2)c(C)c1	?	2%	8	?	3	-35%
CC1CCc2[nH]nc(C(=O)O)c2C1 (stereo not given)	32µM*	13%	41	28µM*	24	?
COc1ccc(CSC2=C(C#N)C(=O)NC3(CCCCC3)S2)cc1	/	/	-4	/	-27	/
CCOc1ccc(-n2c(SCC(=O)N3CCC(C)CC3)nc3c([nH]c4ccccc43)c2=O)cc1	0%	11%[57 µM]	/	5%[59 µM]	/	-1%
Cc1[nH]c2ccccc2c1C(=O)COC(=O)c1ccccc1O	-1%	15%	-2	/	-3	/
Cc1ccc(O)c(C(CC(=O)NCC2(c3ccccc3)CCCC2)c2ccccc2)c1 (stereo not given)	-22%	-4%	/	-30%[59 µM]	/	-22%
O=C(CSc1nc2nn(-c3ccccc3)c(=O)c-2c2n1CCCCC2)c1ccc(O)c(O)c1	11µM*	28µM*	-5	-40%[2.33 µM]	-25	10µM*
Nc1nc(SCc2ccccn2)c2ncn(C3OC(CO)C(O)C3O)c2n1 (stereo not given)	0%	11%	3	/	6	/
CC[C@H](C)[C@@H]1NC(=O)c2cc([N+](=O)[O-])cc(F)c2OCC[C@@H](C(N)=O)NC(=O)[C@H](CCCCN)NC1=O	-24%	7%	0	?	4	-11%
CCn1c(=O)c(C(=O)CN2CCN(S(=O)(=O)c3ccc(C)cc3C)CC2)c(N)n(Cc2ccccc2)c1=O	-21%	24%	-2	45µM*	-13	-31%
CC1(c2ccc([N+](=O)[O-])cc2)Nc2ccccc2S1 (stereo not given)	40µM*	?	?	28µM*	-27	13µM*
Nc1ccc(O)cc1C(=O)OCC(=O)c1ccc(C2CCCCC2)cc1	?	?	-23	45µM*	?	40µM*
S=C(NCCCc1cnc[nH]1)NCCN(Cc1ccc(Cl)c(Cl)c1)c1ccc(Br)cn1	56µM*	/	/	/	/	/
Cc1nc2sc(C(c3ccco3)N3CCN(C(c4ccccc4)c4ccccc4)CC3)c(O)n2n1 (stereo not given)	50µM*	-22%	-17	25µM*	-4	?
Cc1ccc(C)c(NC(=S)Nc2ncccc2C)c1	32µM*	?	?	32µM*	-22	?
CCOc1ccc(-n2c(SCc3nc(-c4ccc(OC)cc4)no3)nnc2-c2ccncc2)cc1	-28%	7%	/	-7%[59 µM]	/	-32%
CC1=CC(C)(C)NC(=S)N1c1cccc2cc(S(=O)(=O)O)ccc12	?	16%	/	25µM*	-3	-38%
O=C(c1cc2cc(F)ccc2[nH]1)N1CCc2ccccc2C1	6%	42%	/	19%	0	-18%[57.1 µM]
Cc1ccccc1[C@H](NC1c2ccccc2C=Cc2ccccc21)P(=O)(c1ccccc1)c1ccccc1	/	/	-8	/	-14	/
Cc1cccc(C(=O)NCC(=O)OC(C(=O)Nc2cc(C(F)(F)F)ccc2Cl)c2ccccc2)c1 (stereo not given)	-21%	/	/	/	/	/
C=CCn1c(/N=C/c2ccc(OC)cc2)nc2ccccc21	-11%	20%	5	-49%	0	-24%
Cc1ccc(CN=Cc2[nH]c3ccc(Br)c(Cl)c3c2O)cc1	50µM*	45µM*	-3	28µM*	-7	?
SMILES	JMJD2A Tudor	HP1b chromo inh	CtBP-E1A blk	G9a inh	Six1-Eya2 inh	BAZ2B inh
COC(=O)Cc1[nH]n(-c2nc3ccccc3s2)c(=O)c1C(C)=Nc1ccc(C)cc1	35µM*	26%	-1	14µM*	-5	40µM*
O=C(Nc1ccccc1C(=O)O)C1=NN=CC1	-30%	?	?	50µM*	?	-9%
CCOc1ccc(N2CSC3=C(C#N)C(c4ccco4)CC(=O)N3C2)cc1 (stereo not given)	-8%	4%	-1	1.8µM*	6	45µM*
CCn1cc(C(=O)OCC(=O)Nc2ccc(C)c(Cl)c2)c(=O)c2ccc(C)nc21	-18%	-2%	/	-11%[59 µM]	/	5%
Cc1c(NC(=O)c2cn3ccccc3n2)cccc1-n1cnnn1	20µM*	14%	3	?	-3	-11%
CCN(CC)c1ccc(CN(C(=O)c2cccs2)C2CCS(=O)(=O)C2)cc1 (stereo not given)	?	5%	-19	40µM*	-15	?
CC(C)(C)c1ccc(-n2nc(C#N)c(Cl)cc2=O)cc1	-19%	27%	5	?	-10	-29%
Cc1ccc(NC(=O)NC(=O)CN2CCN(c3ccc(O)cc3)CC2)c(C)c1	45µM*	71µM*	-8	7.9µM*	-2	?
CC(C(=O)O)C(=O)O	79µM*	-18%	-7	10µM*	4	-4%
CCc1cccc(CC)c1NC(=O)c1cccc(N)c1	56µM*	?	-2	36%[12.7 µM]	5	-5%
CCc1cc2c(NCCN3CCCCC3)ncnc2s1	?	28%	1	50µM*	0	4%
C[n+]1ccc(/C=C/c2ccc3ccccc3c2)cc1	/	/	/	7.1µM*	/	/
Nc1nnnn1CC(=O)N/N=C/c1cc([N+](=O)[O-])ccc1O	20µM*	30%	-81*	24%	-87*	19%
CCCc1nc(-c2ccccc2)c(-c2ccc(OC)c(OC)c2)c(=O)[nH]1	-8%	5%	-10	1%	-2	?
CC(C)CCNc1nc2c(S(=O)(=O)c3ccc(Br)cc3)nnn2c2ccsc12	-16%	56%	/	16%[59 µM]	/	5%
COc1ccc(C(=O)Nc2cc(C(=O)c3ccccc3)c(C)oc2=O)cc1	?	?	-3	8.9µM*	-7	?
O=C(CCN1C(=O)/C(=C/c2cccs2)SC1=S)Nc1ccc(C(=O)O)cc1	?	-1%	?	?	-11	56µM*
COCCN(C(=O)Cc1cccs1)c1nnc(-c2ccncc2)s1	-24%	5%	-1	?	2	79µM*
O=C(N/N=C/c1ccc(C(=O)O)cc1)C(=O)N1CCCCCC1	-2%	22%	-4	/	0	1%
c1ccc(-c2nnc(-c3ccco3)n2-c2ccccc2)cc1	-29%	7%	1	-39%[59 µM]	-1	-7%
NS(=O)(=O)c1ccc(N/N=C/c2ccc(C(=O)O)cc2)c([N+](=O)[O-])c1	-15%	31%	3	/	1	?
CC1CNCCN1S(=O)(=O)c1cccc2cnccc12 (stereo not given)	-28%	33%	0	11µM*!	1	?
